High-throughput results from PubChem.
The list is not random: actives were taken first. Their share in the collection is about 21%.
CHX counter: affects cycloheximide protein synthesis inhibition readout, counter-screen. cell reporter, cycloheximide protein synthesis inhibition counterscreen. max response, %. 12% of 300,000 active. AID 2314; in the data active = max response mostly above about 13%, no sharp cut-off; inactive = mostly below about 14%; note: read at 38.3 µM for the half of the compounds with a filed dose; 0% is about no effect
AMA1 RON2 block: disrupts binding of P. falciparum AMA1 to RON2 | AlphaScreen AMA1-biotinylated RON2 peptide binding | Potency, µM (doses to about 58.2 µM), for inactives: at the top dose activity change, negative = inhibition, actives largely listed as inhibitors | 0.2% of 360,000 active;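 note: potency is the fitted concentration of half-maximal effect; 0% = vehicle wells and -100% = peptide control; nearly all actives have a fitted effect of over 45% in size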
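AMA1 (3D7) with his tag at 25 nM final met compounds first, then biotinylated RON2 peptide at 25 nM; detection used donor plus acceptor beads, 10 µg/mL apiece, read by AlphaScreen after 30 min at room temperature.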
Pf growth 96h: inhibits malaria parasite growth, 96 h; P. falciparum luciferase reporter growth, 96 h; Potency, µM (titrated, usually from 28.7 µM), for the others: at the highest dose activity change, negative = inhibition, hits mostly inhibitors; 6.9% of 320,000 active; AID 504834; note: potency is the fitted concentration of half-maximal effect; % is set by controls: 0 for no effect and ±100 for the full control effect
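Readout is luminescence from an integrated firefly luciferase in P. falciparum. Red cells, 2% hematocrit and 0.05% parasitemia final, were cultured with compound through two parasite generations (96 hours) at 37 C, 5% CO2.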
Pf growth 48h: inhibits P. falciparum growth in the first generation, 48 h; AID 504832; P. falciparum luciferase growth in erythrocytes, 48 h; 5.9% of 310,000 active; Potency, µM (series often up to 28.7 µM), inactives show at the highest dose activity change, negative = inhibition, hits mostly inhibitors; note: potency is the fitted concentration of half-maximal effect; % is set by controls: 0 for no effect and ±100 for the full control effect
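Compounds are pin-transferred into medium, infected erythrocytes (2% hematocrit, 0.1% parasitemia final) are added, and plates sit one parasite generation at 37 C in 5% CO2. Detection reagent is then added and luminescence measured.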
Shiga inhibitor: Shiga toxin inhibition | Vero cells, Shiga toxin protein synthesis inhibition reporter | inhibition, % at 38.7 µM | 9.2% of 290,000 active | AID 2315; in the data active = inhibition mostly above about 28%, no sharp cut-off; inactive = mostly below about 43%; note: 0% is about no effect
HCV inhibitor: inhibitors of hepatitis C virus infection; AID 651820; Huh7.5.1 HCVcc-Cre infection, luciferase reporter, 44 h; 3.4% of 340,000 active; Potency, µM (titrated, usually from 41.8 µM), for the others: at the highest dose activity change, negative = inhibition, usual class: inhibitors; note: potency is the fitted concentration of half-maximal effect; % is set by controls: 0 for no effect and ±100 for the full control effect
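Cells (1,000/well) were plated 4 h before compound, then infected with HCVcc-Cre virus (~0.5 moi). After 44 h further culture, infection was read as luciferase luminescence following a 15 min substrate incubation at room temperature.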
* marks the source's active call; other numbers are inactive results; u = inconclusive; x = no result given; [ ] = dose if it differs, or a comment. Unless noted, calls come from the whole dose curve; as a rule, active = well fitted curve in the direction sought with a large enough effect; inconclusive = small, poorly fitted or top-dose-only effect, or another doubt; inactive = no such curve, though single readings can be large; an effect the other way counts as inactive or inconclusive.

SMILES | CHX counter | AMA1 RON2 block | Pf growth 96h | Pf growth 48h | Shiga inhibitor | HCV inhibitor
CC(=O)Nc1ccc(NC(=O)CN(c2ccc(F)cc2)S(=O)(=O)c2ccc3c(c2)OCCO3)cc1 | -1.8 | 5.1% | 8.28µM* | x | -4.6 | 5.0%
CCc1ccc(-c2cc(C)no2)cc1S(=O)(=O)N1CCN(c2ccccc2F)CC1 | 7.0 | -6.0% | -29.0% | u | -5.0 | u
Cc1ccc(S(=O)(=O)N2CCOCC2)cc1NC(=O)COc1ccccc1Cc1ccccc1 | x | -1.0% | x | x | x | 12.6µM*
Cc1onc(-c2ccccc2)c1C(=O)NC1CC1 | x | -4.2% | 5.7% | 46.2% | x | 8.9%
CCOc1ccc(N2CC(C(=O)Nc3nnc(C4CCCCC4)s3)CC2=O)cc1 (stereo not given) | -3.5 | 2.5% | u | 10.7% | -4.2 | 24.8%
CC[C@]12c3[nH]c4ccccc4c3CCN1C(=O)C(CC(=O)NCCCN(C)C)C[C@@H]2C(=O)N1CCN(C(=O)C2CC2)CC1 (stereo not given in full) | x | 9.1% | x | x | x | -45.2%
O=c1[nH]c2c(cnn2-c2ccc(Cl)cc2)c(=O)n1-c1cccc(Cl)c1 | 3.3 | -3.2% | -14.3% | 79.2% | 1.6 | 12.7%
COc1ccccc1CNc1nc(=S)[nH]c2cc(OC)c(OC)cc12 | 23.2* | 79.8% | 1.4% | u | 48.4* | -15.4%
Cc1nc([N+](=O)[O-])c(Br)n1CC(=O)c1ccc(Cl)cc1 | 1.0 | -4.5% | u | x | -16.4 | 10µM*
NS(=O)(=O)c1cccc(NC(=O)COC(=O)Cc2n[nH]c(=O)c3ccccc23)c1 | x | 1.0% | u | -12.9% | x | 4.7%
CC(C)(C)c1nc(SCC(=O)NNC(=O)c2ccccc2)c2ccccc2n1 | -1.7 | 66.0% | 9.3% | -14.9% | -17.6 | u
O=C(Cc1ccc([N+](=O)[O-])cc1)N/N=C/c1ccc([N+](=O)[O-])o1 | -0.4 | 10.2% | u | u | 18.8 | 14.1µM*
CC(=O)Nc1ccc(Oc2cnc3ccccc3n2)cc1 | -1.4 | 7.8% | 49.0% | 27.4% | 1.7 | -2.0%
CC(C)(C)c1ccc(N2C[C@@H](COc3ccc(C(=O)O)cc3)CC2=O)cc1 | 10.7 | x | x | x | 25.4 | x
O=C(NC1CCCCC1)C1CC(=O)N(c2ccc(Cl)cc2)C1 (stereo not given) | -0.4 | -0.3% | -10.6% | x | 10.5 | 11.4%
Cc1ccc(S(=O)(=O)N2CCCCC2)cc1C(=O)NCCCN1CCOCC1 | -4.9 | 3.2% | 18.0% | -21.3% | -11.9 | 17.9%
C=CCNc1nc(Cl)nc(Nc2ccccc2)n1 | 21.5* | 8.1% | -7.2% | 51.5% | 40.2* | -29.5%
CN(c1ccccc1)S(=O)(=O)c1cccc(NC(=O)c2cncc(Br)c2)c1 | -4.4 | 2.1% | 8.28µM* | 10.4µM* | -5.2 | u
CCCCCSc1nc2c(cnn2-c2ccccc2)c(=O)[nH]1 | 0.9 | 0.0% | 1.0% | 13.6% | 20.0 | -3.3%
COc1ccc(-c2cc(C)no2)cc1S(=O)(=O)N(C)Cc1ccco1 | -4.6 | -1.7% | -14.0% | 17.5% | -6.5 | u
CN(Cc1nc(-c2ccccc2)no1)C1CCOCC1 | 45.6* | -9.3% | 162.2% | 135.7% | 59.1 | 10.5%
CCNC(=S)Nc1ccc2c(c1)c(=O)n(C)n2-c1ccc(C(C)(C)C)cc1 | x | 33.9% | x | x | x | x
Cc1ccc(N2CC(C(=O)Nc3ccc4c(c3)OCO4)CC2=O)cc1C (stereo not given) | 0.4 | -9.3% | 5.1% | 3.8% | -5.1 | 1.9%
CC[C@H](C)C(C(=O)N1CCN(C(=O)OC(C)(C)C)CC1)n1cc(C(CC(C)C)NC(=O)OC(C)(C)C)nn1 (stereo not given in full) | 1.1 | 1.3% | 2.33µM* | u | 19.9 | 11.2%
FC(F)Oc1ccc(NC(=S)NNc2ccnc3cc(Cl)ccc23)cc1 | 7.9 | 48.0% | u | 8.28µM* | -1.5 | 3.98µM*
SMILES | CHX counter | AMA1 RON2 block | Pf growth 96h | Pf growth 48h | Shiga inhibitor | HCV inhibitor
COc1ccc(NC(=O)CSc2ccccc2)cc1S(=O)(=O)N1CCOCC1 | 1.3 | -6.6% | 11.7µM* | -14.1% | 21.6 | -11.8%
Brc1cccc2sc(N3CCCC3)nc12 | 34.5* | 23.0% | 95.3% | 49.0% | 88.7 | 16.0%
NC1CCN(c2c(F)cc3c(=O)c(C(=O)O)cn(C4CC4)c3c2Cl)C1 (stereo not given) | -2.3 | -0.8% | 0.738µM* | 5.86µM* | -18.7 | -7.9%
Cc1ccnc2nc(C(=O)Nc3ccc(N4CCOCC4)cc3)nn12 | 27.6* | 6.8% | -3.7%[5.75 µM] | 33.6% | 74.3* | -7.5%
CC(C)(C)c1ccc(-c2nc3[nH]c(=O)cc(NC(=O)c4ccco4)n3n2)cc1 | 17.5 | 7.6% | 4.15µM* | 10.4µM* | 15.3 | 25.0%
CC(C)n1c(NCc2nc3ccccc3n2C)nc2ccccc21 | 0.7 | 32.3% | x | u | -0.1 | 8.1%
C[C@@H]1CN([C@H](C)CO)C(=O)CCCn2nncc2CO[C@H]1CN(C)C(=O)Nc1ccc(N2CCN(C)CC2)cc1 | x | 0.0% | x | x | x | x
CCCOc1ncnc2c1[nH]c1ccc(OC)cc12 | 49.1* | 3.9% | 299.7% | 202.8% | 68.3* | u
CCCCOc1ccc(C(=O)Nc2ccncc2)cc1 | 25.9* | 6.3% | -11.1% | u | 94.5* | 8.91µM*
Cc1ccc(C=Nc2ccccc2C(=O)Nc2ccccc2)cc1 | 0.5 | 9.9% | 7.0% | -6.4% | 11.2 | 3.7%
CN(CC(=O)Nc1cccc(F)c1)C(=O)c1ccccc1Cc1ccccc1 | x | 17.2% | u | u | x | -9.8%[8.37 µM]
CCOc1ccc(N2C(=O)CC(N)C2=O)cc1 (stereo not given) | -2.5 | -1.6% | -6.2% | -10.8% | 5.2 | 5.01µM*
COc1ccc(S(=O)(=O)NN(C)C)cc1N(C)S(=O)(=O)c1ccc(Cl)cc1 | 0.6 | 12.7% | 0.0% | 12.4% | -1.1 | 5.2%
Cc1ccc2oc(C(=O)N3CCN(c4cccc(C)n4)CC3)c(C)c2c1 | 27.0* | u | u | 22.1% | x | 4.6%
